Measured values: PubChem BioAssay (NCI)
About 79,000 compounds went through this panel and 15% of them were active in at least one assay; those are over-represented in the sample as a whole. A number with no mark means an inactive call. Active and inactive are the calls of the source. Rule as the data show it: active = growth inhibition above about 70%; inactive = the rest.

Assays:
[1] = NCI Yeast Anticancer Drug Screen. Data for the rad50 strain (AID 155);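 also: 0% = growth of vehicle-only cultures of the same strain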; conditions: S. cerevisiae rad50 strain growth inhibition, hits give high values
Outline: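 A DNA repair-deficient yeast mutant serves as the test organism; compound-induced growth inhibition is calculated against vehicle-treated cells.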

[2] = NCI Yeast Anticancer Drug Screen. Data for the mec2-1 strain (AID 157); conditions: S. cerevisiae mec2-1 strain, hits give high values
Outline: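 Vehicle-treated cultures served as reference for growth inhibition of compound-exposed mec2-1 yeast.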

[3] = NCI Yeast Anticancer Drug Screen. Data for the sgs1 mgt1 strain (AID 161);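 also: 0% = growth of cultures given vehicle only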; conditions: S. cerevisiae sgs1 mgt1 strain, hits give high values
Outline: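 Mutant yeast exposed to compound; growth scored against vehicle-only wells.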

[4] = NCI Yeast Anticancer Drug Screen. Data for the cln2 rad14 strain (AID 165);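 also: 0% = growth equal to vehicle treated cultures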; conditions: S. cerevisiae cln2 rad14 strain, hits give high values
Outline: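 Each compound was tested on cln2 rad14 yeast. Inhibition of growth was calculated against vehicle-exposed controls.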

[5] = NCI Yeast Anticancer Drug Screen. Data for the bub3 strain (AID 167); conditions: S. cerevisiae bub3 mutant strain, hits give high values
Outline: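 Inhibition values come from growth of compound-treated mutant yeast normalised to vehicle-treated controls.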

[6] = NCI Yeast Anticancer Drug Screen. Data for the mlh1 rad18 strain (AID 175); conditions: S. cerevisiae mlh1 rad18 strain growth inhibition, hits give high values
Outline: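 Vehicle-treated cultures served as the reference for growth inhibition in a yeast strain carrying DNA damage repair alterations exposed to each compound.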

[7] = at 5.0 µM (retest, dose inferred, filed as 0.5)
[8] = at 50.0 µM (retest, dose inferred, filed as 5.0)

Structure (SMILES) | growth inhibition [1, 7] | growth inhibition [1, 8] | growth inhibition ([1]; at 50.0 µM) | growth inhibition [2, 7] | growth inhibition [2, 8] | growth inhibition ([2]; at 50.0 µM) | growth inhibition [3, 7] | growth inhibition [3, 8] | growth inhibition ([3]; at 50.0 µM) | growth inhibition [4, 7] | growth inhibition [4, 8] | growth inhibition ([4]; at 50.0 µM) | growth inhibition [5, 7] | growth inhibition [5, 8] | growth inhibition ([5]; at 50.0 µM) | growth inhibition [6, 7] | growth inhibition [6, 8] | growth inhibition ([6]; at 50.0 µM)
CSc1nc(SC)c2cn(Cc3ccccc3)nc2n1 | -2% | 94% (active) | 55.5% | -3% | 95% (active) | 52.1% | -5% | 97% (active) | 80.7% (active) | -8% | 85% (active) | 26.2% | 4% | 92% (active) | 42.8% | -2% | 95% (active) | 63.8%
CCOc1ccc2c(c1)nc1cc(Cl)ccc1[n+]2C | 9% | 81% (active) | 85.5% (active) | 12% | 84% (active) | 87.2% (active) | -2% | 82% (active) | 86.5% (active) | 8% | 68% | 75.2% (active) | 26% | 88% (active) | 82.8% (active) | 18% | 81% (active) | 89.7% (active)
C[N+](C)(CCCCCCOc1c(Br)cc(Br)cc1Br)Cc1ccc(Br)o1 | 71% (active) | 99% (active) | 99.5% (active) | 38% | 100% (active) | 99.8% (active) | 84% (active) | 100% (active) | 99.8% (active) | 40% | 99% (active) | 99.2% (active) | 61% | 99% (active) | 99.8% (active) | 83% (active) | 99% (active) | 99.7% (active)
ClC(Cl)(Cl)C(c1ccccc1)c1ccccc1 | 3% | 30% | 76.8% (active) | 0% | 12% | 38.5% | 3% | 42% | 71.1% (active) | 4% | -3% | -17.2% | -5% | 5% | 16.4% | 16% | 15% | 73.8% (active)
Cc1ccc(S(=O)/C=C/S(=O)(=O)c2ccc(C)cc2)cc1 (configuration not stated) | 99% (active) | 99% (active) | 99.3% (active) | 99% (active) | 100% (active) | 99.6% (active) | 100% (active) | 100% (active) | 99.5% (active) | 98% (active) | 100% (active) | 99.5% (active) | 99% (active) | 100% (active) | 99.6% (active) | 100% (active) | 100% (active) | 99.5% (active)
CN(/N=C\c1ccc(Cl)cc1)C(c1ccc(Cl)cc1)N(C)/N=C/c1ccc(Cl)cc1 (configuration not stated) | -1% | 70% (active) | 29% | 2% | 84% (active) | 9.5% | -3% | 94% (active) | 80.2% (active) | 3% | 67% | 45.5% | -2% | 66% | 16.6% | -3% | 85% (active) | 30.2%
Cc1ccc(S(=O)(=O)CC(=O)CC(=O)C(=O)Nc2cc(C)ccc2C)cc1 | -1% | 4% | 34.2% | -2% | -8% | 9.95% | -2% | 0% | 17.9% | -3% | -1% | 1.85% | -2% | -2% | -0.55% | -2% | -2% | 12.6%
COc1ccc2nc3cc(Cl)ccc3c(NCCCCN(C)C)c2c1 | -2% | 21% | 40.7% | 1% | 18% | 35.8% | -5% | 30% | 37.5% | 5% | 21% | 89.2% (active) | -3% | 18% | 39.6% | 0% | 21% | 31.5%
Cc1cc[n+](C2CCC3(C)C(=CCC4C3CCC3(C)C(C(C)CCCC(C)C)CCC43)C2)cc1 (configuration not stated) | 91% (active) | 97% (active) | 95.8% (active) | 16% | 98% (active) | 96% (active) | 69% | 98% (active) | 98% (active) | 26% | 97% (active) | 64.3% | 75% (active) | 97% (active) | 96.2% (active) | 71% (active) | 97% (active) | 97.7% (active)
CC1CCC2(OC1)OC1CC3C4CCC5CC(OC6OC(COC7OC(CO)C(O)C(O)C7O)C(OC7OC(C)C(O)C(O)C7O)C(O)C6OC6OC(CO)C(O)C(O)C6O)CCC5(C)C4CCC3(C)C1C2C (configuration not stated) | 0% | 99% (active) | 99.2% (active) | -1% | 100% (active) | 99.8% (active) | 16% | 97% (active) | 99.8% (active) | -2% | 99% (active) | 99.5% (active) | 15% | 100% (active) | 99.6% (active) | 2% | 100% (active) | 99.7% (active)
O=[N+]([O-])c1cc(CNCCO)c(O)c2ncccc12 | 99% (active) | 99% (active) | 98.7% (active) | 100% (active) | 99% (active) | 99.3% (active) | 99% (active) | 99% (active) | 99.2% (active) | 95% (active) | 98% (active) | 97.9% (active) | 99% (active) | 99% (active) | 99% (active) | 99% (active) | 99% (active) | 98.8% (active)
CCN(CC)c1cc(Nc2c3ccc(Cl)cc3nc3cc(Cl)ccc23)ccc1O | 1% | 4% | 34.5% | -39% | -3% | -11.2% | -3% | -4% | -4.35% | -6% | -3% | 71.7% (active) | -5% | -10% | 0.75% | 0% | -2% | -0.95%
C[Si](C)(C)C1=C([Si](C)(C)C)C(Cl)(Cl)C1=O | 10% | 32% | 12% | 12% | 17% | 9.35% | 20% | 49% | 72.2% (active) | 6% | 40% | 45.5% | 16% | 33% | 29.2% | 18% | 38% | 32.4%
O=[N+]([O-])c1cc(C(F)(F)F)cc([N+](=O)[O-])c1CCl | 100% (active) | 100% (active) | 99.7% (active) | 100% (active) | 100% (active) | 99.8% (active) | 100% (active) | 100% (active) | 99.6% (active) | 100% (active) | 100% (active) | 99.4% (active) | 100% (active) | 100% (active) | 99.4% (active) | 100% (active) | 100% (active) | 99.7% (active)
Oc1ccc2c(c1)Cc1cc(Br)ccc1-2 | 3% | 99% (active) | 98.5% (active) | -6% | 99% (active) | 98.9% (active) | 7% | 80% (active) | 98.6% (active) | -5% | 99% (active) | 97.8% (active) | 24% | 99% (active) | 98.5% (active) | -11% | 99% (active) | 98.2% (active)
CCOC(=O)Nc1cc(NC(C)/C(=N/O)c2ccccc2)c([N+](=O)[O-])c(N)n1 (configuration not stated) | -18% | 97% (active) | 42.6% | -5% | 47% | 59.5% | 1% | 69% | 47.5% | -21% | 98% (active) | 24.9% | -10% | 87% (active) | 62.1% | -5% | 82% (active) | 44.2%
Cc1cccc2c(CBr)cc(=O)[nH]c12 | 7% | 91% (active) | 86.8% (active) | 15% | 98% (active) | 90.1% (active) | 13% | 92% (active) | 84.3% (active) | 4% | 61% | 91.5% (active) | 12% | 96% (active) | 94.2% (active) | 35% | 97% (active) | 95.7% (active)
CC1(C)C=CC2=C(O1)C(=O)c1ccccc1C2=O | 9% | 76% (active) | 39.6% | 8% | 77% (active) | -0.85% | 18% | 88% (active) | 73.2% (active) | -7% | 12% | 6.9% | 67% | 95% (active) | 48.4% | 16% | 89% (active) | 44.5%
C=CCCCCO/N=C/c1c2c(O)c3c(O)c(C)c4c(c3c1O)C(=O)C(C)(O/C=C/C(OC)C(C)C(OC(C)=O)C(C)C(O)C(C)C(O)C(C)/C=C/C=C(\C)C(=O)N2)O4 (configuration not stated) | 44% | 89% (active) | 86.4% (active) | 44% | 91% (active) | 91.8% (active) | 33% | 87% (active) | 66.8% | 67% | 91% (active) | 88.3% (active) | 49% | 93% (active) | 79.9% (active) | 34% | 89% (active) | 85.3% (active)
